Screening data (PubChem BioAssay)
Gli-Sufu antag – Gli-Sufu pathway antagonism | Sufu-KO-LIGHT fibroblasts, Gli luciferase reporter luminescence | inhibition, % at 5 µM | 340,000 compounds, 0.74% hits | AID 588413;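 active = inhibition above about 55%, limit read from the data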;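 note: 0% = DMSO-treated cells and 100% = wells with medium but no cells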
MITF TRPM1 inh – reduces MITF-dependent TRPM1 promoter luciferase signal; inhibition, % at 12.5 µM; 330,000 compounds, 0.83% hits; SK-MEL-5 TRPM1 promoter luciferase, 24 h;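 active = mean inhibition across replicates of 60% or more, whatever share of single replicates reaches that level; inconclusive = some that reach 60%, reason not given; inactive = mean inhibition across replicates below 60%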
Shn3 inh set2 – inhibitors of Schnurri-3 3'UTR reporter in osteoblasts; 360,000 compounds, 0.52% hits; Clone20 osteoblast Shn3 3'UTR firefly luciferase, 24 h; inhibition, % at 12.5 µM;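 active = mean inhibition of at least 75% with every replicate also reaching 75%; inconclusive = mean inhibition at least 75% but some replicate below; inactive = mean inhibition below 75%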;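 note: 0% = median of neutral control wells and 100% = pilot-screen positive control compound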
LMP1 NFkB inh – reduces LMP1-driven NF-kappaB luciferase signal; LMP1-induced NF-kappaB luciferase reporter cells, luminescence; 350,000 compounds, 0.69% hits; inhibition, % at 12.5 µM; in the data active = inhibition above about 41%; inconclusive = no clear call, values can overlap the other calls;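 note: 0% = neutral control wells and 100% = reference inhibitor control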
697 NFkB inh – inhibitors of the PMA/ionomycin-induced NF-kB reporter in 697 B cells; 697 B-cell NF-kB luciferase reporter, 16 h; inhibition, % at 4 µM; 330,000 compounds, 0.33% hits; AID 435022; in the data active = inhibition above about 35%
Jurkat NFkB inh – inhibitors of the PMA/ionomycin-induced NF-kB reporter in Jurkat cells | AID 435003 | inhibition, % at 4 µM | 330,000 compounds, 0.53% hits | PMA/ionomycin-induced NF-kB luciferase reporter, luminescence; in the data active = inhibition above about 50%
Starred values were filed as active, the others as inactive; ? = inconclusive; . = not tested or not shown. Sampled rows, rich in hits. Any-hit rate of the full collection: about 2.3%.

SMILES	Gli-Sufu antag	MITF TRPM1 inh	Shn3 inh set2	LMP1 NFkB inh	697 NFkB inh	Jurkat NFkB inh
C=CCSc1nccc(-c2nn(-c3ccc(C)cc3)ccc2=O)n1	-23.1	-2.4	7.0	6.1	-60.2	49.6
COc1cccc(CNC(=O)C(=O)NCC2CCCN2S(=O)(=O)c2cc(C)ccc2C)c1 (configuration not stated)	0.3	-6.3	4.5	2.7	-20.3	8.9
Cn1c(=O)c([N+](=O)[O-])c(-n2ccnc2)c2ccccc21	0.6	89.5*	-17.9	-0.8	1.3	2.8
CC1CCC(C(C)C)C(OC(=O)COC(=O)c2cccn2C)C1 (configuration not stated)	2.9	0.5	-4.0	4.9	1.0	0.4
COc1ccc(NC(=O)NNC(=O)CCC(=O)Nc2ccccc2Cl)cc1	-5.4	13.9	-15.9	-2.0	16.4	5.8
O=C(Nc1cccnc1)C(Cc1ccccc1)n1cccc1 (configuration not stated)	-16.7	11.1	11.3	1.1	1.9	-0.4
COc1cccc(/C=N/NC(=O)c2cc3c(OC)ccc(OC)c3[nH]2)c1O	12.2	20.9	93.9*	14.6	-35.4	-3.5
COc1cc(SC)ccc1C(=O)Nc1ccc(Cl)cn1	-21.3	58.6	-14.3	67.9*	-173.9	-54.4
O=C(Cn1ncc2c1-c1ccccc1OC2)N1CCc2ccccc21	-1.0	0.1	-47.5	3.0	7.3	-3.3
Cc1cc(Cl)ccc1C(=O)C1CCCN(C(=O)CN2CCOC2=O)C1 (configuration not stated)	-3.6	-3.7	11.3	-0.2	6.3	0.3
COc1ccc(OC)c(S(=O)(=O)Nc2ccc3oc(C)c(C(C)=O)c3c2)c1	11.1	9.6	34.2	-2.8	0.1	1.5
CSc1nnc(NC(=O)c2ccc3c(c2)OCO3)s1	-29.0	40.6	54.4	67.8*	-120.9	1.6
COc1ccccc1-c1cc(-c2ccc(C)cc2)nc(SCc2nnc(-c3ccccc3)o2)c1C#N	15.2	12.2	34.2	24.7	5.9	4.2
CC(C)N=c1scc(-c2cccs2)n1/N=C/c1ccc(O)c(O)c1O	-19.7	-2.0	88.4*	-21.7	-58.3	-30.7
CC1(C)CC(=O)C(N=Nc2ccc3ncsc3c2)=C(O)C1	-3.5	-2.0	-49.0	-6.2	2.2	0.8
CCCCNc1c(-c2cccc(-c3ccc(OC)cc3)c2)nc2cc(C)ccn12	28.0	6.5	87.2*	8.8	-23.9	-4.5
C=C1C(=O)[C@]23C[C@H]1CCC2[C@]1(C)CCC[C@@](C)(C(=O)O)C1C[C@@H]3O (some centres not stated)	.	.	88.9*	.	.	.
C=C1C(=O)[C@]23C[C@H]1CCC2[C@]1(C)C(=O)CC[C@@](C)(C(=O)O)C1C[C@@H]3O (some centres not stated)	.	.	64.5	.	.	.
CCc1ccc(C(=O)Cn2ncc(Cl)c(Cl)c2=O)cc1	-42.6	56.8	43.2	-97.6	-20.6	4.0
Cc1c(Cl)cccc1NC(=O)CC(Cc1ccccc1)C(=O)O (configuration not stated)	10.4	-7.1	4.1	44.4*	6.1	-4.5
c1ccc(Nc2nc(-c3ccccn3)cs2)cc1	-11.9	-4.9	-60.1	-15.0	-197.3	-130.5
COc1cc(S(=O)(=O)N2CCN(c3ccccc3)CC2)ccc1F	5.5	-2.0	6.1	-1.9	-6.9	12.2
CC(C)(C)NS(=O)(=O)c1ccc(OCC(=O)NCc2ccco2)cc1	2.8	-8.8	-15.5	-4.5	-5.1	7.8
CSc1ccc(CN(C)C(=O)c2cccc(S(=O)(=O)N3CCN(Cc4ccccc4)CC3)c2)cc1	44.7	28.0	88.2*	13.1	-17.7	5.3
COc1ccc(-c2noc(-c3ccc4c(c3)OCO4)n2)cc1	-120.8	-80.8	-19.9	-13.1	-140.1	-98.3
SMILES	Gli-Sufu antag	MITF TRPM1 inh	Shn3 inh set2	LMP1 NFkB inh	697 NFkB inh	Jurkat NFkB inh
Cc1cccc(-n2c(SCC(=O)Nc3ncc(Cl)cc3Cl)nc3ccccc32)c1	6.4	-9.9	28.3	-0.1	.	.
CCOc1ccccc1NC(=O)c1ccc2c(=O)n3c(nc2c1)CCCCC3	17.4	-8.9	10.8	3.9	-30.9	-5.4
C/C(=N\NC(=O)c1ccccc1NC(=O)c1ccc(Cl)cc1)c1ccncc1	-46.2	46.6	-45.1	54.2*	-27.1	18.7
CC(=O)Nc1ccc(Nc2ncnc(N)c2[N+](=O)[O-])cc1	-6.6	-12.9	-2.4	6.2	-10.3	4.3
COc1ccccc1OCC(O)Cn1c(=N)n(Cc2ccccc2)c2ccccc21 (configuration not stated)	37.0	19.9	87.3*	-4.0	-17.5	27.1
Cc1cccc(NC(=O)COC(=O)c2nn(-c3ccccc3C(F)(F)F)cc2O)c1C	.	.	-3.0	-14.8	.	.
O=C(NC1CCCCC1)C1CCCN1C(=O)Nc1ccccc1 (configuration not stated)	-23.4	-13.1	4.9	-4.9	19.4	-0.6
COC(=O)C1=NNC(C(=O)OC)C1c1ccccc1 (configuration not stated)	-9.9	1.5	2.4	83.8*	.	.
O=C(c1ccc(Cl)cc1)C(CN1CCCC1)c1ccccc1 (configuration not stated)	6.3	77.2*	-1.3	46.3*	-112.7	7.6
CN(C)c1ccc(N=Nc2ccc(C(=O)O)cc2)cc1	-62.4	66.2*	34.3	36.2	-136.3	26.1
O=C(N/N=C(\Cc1ncc[nH]1)c1ccccc1)c1ccccc1	.	.	.	.	17.9	10.8
Cc1ccc(NC(=O)c2cccs2)cc1NC(=O)c1cccc(F)c1	-0.3	9.8	4.0	6.7	-3.2	-8.0
COc1ccc(S(=O)(=O)N2CCN(C(=O)c3cc(-c4ccc(Br)cc4)n[nH]3)CC2)cc1OC	24.9	21.7	90.6*	17.5	-5.0	7.9
CN1CCN(C2=C(NS(=O)(=O)c3ccccc3)C(=O)c3ccccc3C2=O)CC1	2.1	78.0*	4.6	-12.1	22.7	29.6
O=C(NCCc1csc(-c2cccnc2)n1)c1cccc2ccccc12	1.7	-6.2	-25.4	88.9*	-7.4	0.8
COc1ccccc1CNC(=O)CCc1cn(C)c2ccccc12	20.8	19.9	11.6	73.7*	3.9	5.8
Cc1nc2c(o1)C(=O)c1ccccc1C2=Nc1ccccc1	3.8	93.7*	94.4*	87.3*	.	.
COc1ccc(C2CC(c3ccccc3)=NN2S(=O)(=O)c2ccccc2)c(OC)c1 (configuration not stated)	14.8	5.5	8.6	18.1	-2.3	-6.8
Cc1c(NC(=O)c2nn(C)c(=O)c3ccccc23)c(=O)n(-c2ccccc2)n1C	5.1	6.9	3.4	9.3	-10.8	3.4
CCC(Oc1ccc(C)cc1)C(=O)Nc1ccc2c(c1)n(C)c(=O)n2C (configuration not stated)	23.4	-7.9	20.8	-1.6	2.9	10.7
CCOC(=O)N1CCN(S(=O)(=O)Cc2ccccc2)CC1	4.7	10.8	-10.6	-2.9	19.7	-7.1
COC(=O)C1=C(C)NC(C)=C(C(=O)OCC(C)C)C1c1ccccc1[N+](=O)[O-] (configuration not stated)	5.6	19.4	53.3	90.8*	14.7	12.3
